SW480 rerep = A quantitative high throughput screen for small molecules that induce DNA re-replication in SW480 colon adenocarcinoma cells; SW480 DNA re-replication, Hoechst DNA content imaging, 48 h; Potency, µM (titrated, usually from 46.1 µM), without a hit: at the top dose re-replication activation, usual class: activators; 340,000 tested, 1.8% active; AID 624297, 2012; further: % of control where 0% means no effect; nearly all actives have a fitted effect of over 55% in size
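Cells (250 per well) received 23 nL compound or DMSO by pin tool and were kept 48 hr at 37 C, 5% CO2. Nuclei were then stained with Hoechst for 40 min and scanned for DNA content.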
PINK1 modulator = A Quantitative High throughput Screen to Identify Chemical Modulators of PINK1 Expression; PINK1 immunofluorescence, high-content cytometry, 24 h; Potency, µM (titrated, usually from 76.6 µM), for the others: top-dose activation (PINK1 increase), hits mostly activators; 410,000 tested, 0.2% active; AID 624263, 2012; active means well fitted activation curve with a large enough effect; inconclusive means small, poorly fitted or top-dose-only effect; cell line not stated here; further: % of control where 0% means no effect; nearly all actives have a fitted effect of over 65% in size
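A stable cell line was treated with compounds at 5 concentrations for 24 hours, with CCCP as control. PINK1 levels and mitochondrial localization were measured by immunofluorescence with mitochondrial, cell and nuclear markers after fixation, read by laser-scanning cytometry.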
KB-V1 MDR tox = qHTS assay for MDR1-selective chemotherapeutics: Primary screen using the drug-selected MDR subline cells KB-V1. Potency, µM (top dose mostly 46.1 µM), hits mostly cytotoxic. AID 1347076, 2019. 400,000 tested, 3.4% active. KB-V1 MDR cells viability, CellTiter-Glo, 72 h; further: on the % scale 0 is the no-effect control and ±100 the full control effect; nearly all actives have a fitted effect of over 60% in size
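Luminescent ATP read-out (CellTiter-Glo, 10 min) measures survival of drug-selected KB-V1 MDR cells after 72 h, 37 degrees C compound exposure. Medium: phenol-red-free DMEM, 10% FBS. Values from fitted concentration-response curves.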
12-LOX inh = Primary qHTS assay for inhibitors of human arachidonate 12S-lipoxygenase (ALOX12): Round 2; Potency, µM (highest dose often 108 µM), for the others: top-dose activity change, negative = inhibition, most hits filed as inhibitors; Polyunsaturated fatty acid lipoxygenase ALOX12 (Homo sapiens), P18054; purified 12hLO, xylenol orange hydroperoxide absorbance; AID 1671190, 2021; 580,000 tested, 1.1% active; further: on the % scale 0 is the no-effect control and ±100 the full control effect
Target sequence (P18054 whole entry, looked up): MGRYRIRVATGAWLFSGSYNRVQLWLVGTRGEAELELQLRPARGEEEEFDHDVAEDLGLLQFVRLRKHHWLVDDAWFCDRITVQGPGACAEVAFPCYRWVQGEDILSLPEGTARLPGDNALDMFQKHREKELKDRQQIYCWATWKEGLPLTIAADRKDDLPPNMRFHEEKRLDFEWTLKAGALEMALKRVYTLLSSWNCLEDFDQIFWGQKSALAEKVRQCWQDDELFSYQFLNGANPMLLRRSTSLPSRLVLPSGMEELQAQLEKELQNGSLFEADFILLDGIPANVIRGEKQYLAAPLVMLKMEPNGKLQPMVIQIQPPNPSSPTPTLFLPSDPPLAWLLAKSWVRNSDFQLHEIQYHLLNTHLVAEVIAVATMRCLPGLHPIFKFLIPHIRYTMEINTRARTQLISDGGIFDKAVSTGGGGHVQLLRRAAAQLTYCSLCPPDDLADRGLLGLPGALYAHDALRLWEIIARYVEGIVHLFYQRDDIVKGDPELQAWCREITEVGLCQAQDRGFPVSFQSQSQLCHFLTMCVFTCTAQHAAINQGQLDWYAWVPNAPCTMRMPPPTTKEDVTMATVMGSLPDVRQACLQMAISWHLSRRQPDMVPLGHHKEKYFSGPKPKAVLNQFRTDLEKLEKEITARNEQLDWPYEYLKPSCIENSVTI
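Purified human 12hLO (150 nM final) in 25 mM Hepes, 0.01% Triton X-100, pH 7.0 was preincubated 15 min at room temperature with compound. Then 40 uM arachidonic acid was added, 30 min. Hydroperoxide was read by Fe-XO absorbance ratio 573/405 nm.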
KB-3-1 cytotox = qHTS assay for MDR1-selective chemotherapeutics: Primary screen using the parental adenocarcinoma cell KB-3-1 | Potency, µM (highest dose often 46.1 µM), most hits filed as cytotoxic | 400,000 tested, 1.4% active | AID 1347075, 2019 | KB-3-1 viability, CellTiter-Glo ATP luminescence, 72 h; further: on the % scale 0 is the no-effect control and ±100 the full control effect; nearly all actives have a fitted effect of over 60% in size
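Screening of KB-3-1 cells (DMEM, 10% FBS, phenol-red free) ran from lowest to highest compound concentration; after 72 h at 37 °C viability was read luminescently and curves fitted.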
MCF10A rereplic = A quantitative high throughput screen for small molecules that induce DNA re-replication in MCF 10a normal breast cells. MCF 10A DNA re-replication, Hoechst nuclear intensity, 48 h. Potency, µM (titrated, usually from 46.1 µM), without a hit: at the highest dose activity, positive = re-replication, most hits filed as activators. 350,000 tested, 2.9% active. AID 624296, 2012; further: % of control where 0% means no effect; nearly all actives have a fitted effect of over 50% in size
Starred values were filed as active, the others as inactive; [ ] = dose if it differs, or a comment. Shown are actives, neighbours in structure and some others; about 5.8% of the full set was active somewhere. Unless noted, the call rests on the fitted dose curve; in most records, active means well fitted curve in the direction sought with a large enough effect; inconclusive means small, poorly fitted or top-dose-only effect, or another doubt; inactive means no such curve, though single readings can be large; an effect the other way counts as inactive or inconclusive. Potency means the concentration at half of the fitted maximal effect.

How did Cc1ccc(S(=O)(=O)/N=C2/NC(=O)/C(=C\c3ccccc3)S2)cc1 do in these assays?
SW480 rerep: -7.4%; PINK1 modulator: inconclusive; KB-V1 MDR tox: inconclusive; 12-LOX inh: 39.8µM*; KB-3-1 cytotox: inconclusive; MCF10A rereplic: inconclusive

What do the screens show for `COc1ccc(C2=NNC(=O)CC2)cc1`?
SW480 rerep: inconclusive; PINK1 modulator: -1.8%; KB-V1 MDR tox: inconclusive; 12-LOX inh: -20.3%; KB-3-1 cytotox: inactive; MCF10A rereplic: -0.6%

What do the screens show for `Cc1nc(-c2cccc(Cl)c2)sc1C(=O)N1CCN(Cc2ccc(C#N)cc2)CC1`?
12-LOX inh: 6.4%

How did COc1ccccc1CN(Cc1cc2cc(C)ccc2[nH]c1=O)Cc1nnnn1CC1CCCO1 (centres undefined) do in these assays?
SW480 rerep: -0.9%; KB-V1 MDR tox: 20.6µM*; 12-LOX inh: -19.0%; KB-3-1 cytotox: inactive; MCF10A rereplic: inconclusive

How did COc1ccc(-c2noc([C@@H]3CCCN3C(=O)c3cc4ccccc4[nH]3)n2)cc1OC do in these assays?
12-LOX inh: 36.1%

How did c1ccc(Cn2cc(CN3CCCOCC3)c(-c3cc4ccccc4o3)n2)cc1 do in these assays?
12-LOX inh: 34.3%

What do the screens show for `COCCOc1ccc(-c2ccc(C#N)cc2)cc1`?
12-LOX inh: 36.6%

What do the screens show for `C/C(=N/Nc1nc(C)cc(-c2ccccc2)n1)c1ccco1`?
SW480 rerep: 12.3%; PINK1 modulator: 0.8%; KB-V1 MDR tox: 16.4µM*; 12-LOX inh: -7.4%; KB-3-1 cytotox: inactive; MCF10A rereplic: -0.2%

Results for Cc1ccc([N+](=O)[O-])cc1NC(=S)NC(=O)CC(C)(C)C ?
SW480 rerep: 5.8%; PINK1 modulator: 7.3%[38.3 µM]; KB-V1 MDR tox: 18.4µM*; 12-LOX inh: inconclusive; KB-3-1 cytotox: inactive; MCF10A rereplic: -3.6%

What do the screens show for `CCOC(=O)Cn1c(=NC(=O)c2cc(-c3cccs3)nc3ccccc23)sc2cc(S(N)(=O)=O)ccc21`?
SW480 rerep: inconclusive; PINK1 modulator: inconclusive; KB-V1 MDR tox: inactive; 12-LOX inh: -45.8%; KB-3-1 cytotox: inactive; MCF10A rereplic: 8.2µM*

How did CCCn1c(/C=C/c2ccccc2)nc2ccccc21 do in these assays?
SW480 rerep: inconclusive; PINK1 modulator: 1.2%; KB-V1 MDR tox: inactive; 12-LOX inh: 3.5%; KB-3-1 cytotox: inactive; MCF10A rereplic: 23.1µM*

Results for CN(C)c1ccc(-c2cncnc2-n2ccnc2)cc1 ?
PINK1 modulator: -1.3%; 12-LOX inh: 39.8µM*

Results for CCOc1ccc(/C=C/C(=O)NCCc2ccc(OC)c(OC)c2)cc1 ?
SW480 rerep: -0.8%; PINK1 modulator: -2.3%; KB-V1 MDR tox: 16.4µM*; 12-LOX inh: -3.6%; KB-3-1 cytotox: inactive; MCF10A rereplic: 2.8%

Source: PubChem BioAssay (National Center for Advancing Translational Sciences (NCATS))
